# Source: PubChem
# The list is not random: actives were taken first. Their share in the collection is about 4%.
# HIF-2a block: HIF-2a reporter inhibitors, primary screen, luminescence, 786-0 RCC cells; 786-0 RCC cells HIF-2a reporter, luciferase luminescence, overnight; inhibition, % at 18.8 µM; 360,000 tested, 0.72% active; AID 624352, 2012;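 active = inhibition of the luminescence signal of 40% or more relative to plate controls, in a single-dose primary screen at 18.75 µM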
# Peg3 prom inh-1: Peg3 promoter-driven luciferase inhibitors, primary screen, cell-based, HeLa, luciferase luminescence. 360,000 tested, 1.7% active. HeLa PEG-Prom luciferase reporter, overnight. inhibition, % at 20 µM;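 active = inhibition of at least 50% at 20 µM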
# CF NFkB block: inhibitors of PAF-induced NF-kB signaling, primary screen, cell-based, GFP fluorescence, uHTS; KKLEB NF-kB-GFP reporter, GFP fluorescence overnight; inhibition, % at 5 µM; 360,000 tested, 0.86% active; AID 588850, 2011;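 active = at least 50% inhibition at 5 µM, scaled per plate between neutral and stimulator controls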;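 also: PAF is a Pseudomonas aeruginosa culture filtrate used as stimulus; plate controls were PAF-stimulated DMSO wells for no effect and unstimulated DMSO wells for full effect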
# TWEAK Fn14 block: inhibitors of TWEAK-Fn14 signaling, primary screen, luciferase reporter cells, uHTS; TWEAK-stimulated Fn14 reporter cells, luciferase luminescence, 8 h; inhibition, % at 10 µM; 360,000 tested, 2% active; in the data active = inhibition above about 50%
# KKLEB tox: cytotoxicity in KKLEB CF airway cells, primary screen, cytotoxicity control for CF NF-kB inhibitor project, cell-based, uHTS, fluorescence assay plates; KKLEB CF airway cells viability, ATPlite luminescence, overnight; hits give low values; cells stimulated with P. aeruginosa culture filtrate; activity change (cytotoxicity), % at 5 µM; 360,000 tested, 0.36% active; AID 602141, 2011;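 active = corrected activity change at or below -50% at 5 µM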
# TROY signal inh: inhibitors of TROY-driven NF-kB signaling, primary screen, Q293 LMP1-TROYcd cells, NF-kB luciferase, uHTS; 360,000 tested, 0.98% active; inhibition, % at 10 µM; Q293 LMP1-TROYcd NF-kB luciferase reporter, 4 h;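 active = compounds whose plate-normalised and pattern-corrected inhibition of the luciferase reporter signal at the single screening dose is 50% or more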
# Peg3 prom inh-2: Peg3 promoter reporter inhibitors, retest, confirmation, cell-based, HeLa, luciferase reporter, single concentration. 1,300 tested, 84% active. shares compounds with Peg3 prom inh-1. AID 602417, 2012. HeLa PEG-Prom luciferase reporter, luminescence, overnight. inhibition, % at 20 µM;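 active = at 20 µM dose, 40% or more inhibition averaged across four replicates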
# CF NFkB conf: inhibitors of PAF-induced NF-kB signaling, retest, confirmation, cell-based, GFP fluorescence, single concentration; shares compounds with CF NFkB block; 1,300 tested, 64% active; AID 602472, 2012; KKLEB CF airway cells, overnight; inhibition, % at 5 µM; in the data active = inhibition above about 40%;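 also: stimulus PAF is a Pseudomonas aeruginosa filtrate and not platelet activating factor; plate controls were DMSO wells with stimulus for no effect and unstimulated DMSO wells for full effect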
# Mdm2-MdmX confirm: retested Mdm2-MdmX interaction blockers, confirmation, cell-based, luminescence, single concentration, set 2 | SaOS-2 split-luciferase Mdm2/MdmX complementation | shares compounds with HIF-2a block | 740 tested, 99% active | inhibition, % at 8 µM;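 active = mean inhibition of the luminescence signal across two replicates at or above 26 percent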
# Target sequence (O15151 whole entry, looked up): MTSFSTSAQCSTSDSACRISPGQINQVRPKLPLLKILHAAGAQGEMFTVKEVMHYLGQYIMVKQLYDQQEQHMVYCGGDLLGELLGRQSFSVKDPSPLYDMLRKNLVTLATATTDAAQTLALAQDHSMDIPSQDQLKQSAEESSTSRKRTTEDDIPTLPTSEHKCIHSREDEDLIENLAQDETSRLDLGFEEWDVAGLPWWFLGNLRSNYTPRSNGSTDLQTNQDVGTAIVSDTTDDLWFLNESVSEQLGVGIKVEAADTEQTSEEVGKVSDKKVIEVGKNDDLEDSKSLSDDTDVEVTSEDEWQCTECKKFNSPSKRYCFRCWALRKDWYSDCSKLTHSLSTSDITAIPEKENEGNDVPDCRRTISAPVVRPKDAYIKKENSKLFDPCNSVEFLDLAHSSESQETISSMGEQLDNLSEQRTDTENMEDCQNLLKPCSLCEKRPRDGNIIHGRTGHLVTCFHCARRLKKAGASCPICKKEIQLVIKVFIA
# Target sequence (Q00987 whole entry, looked up): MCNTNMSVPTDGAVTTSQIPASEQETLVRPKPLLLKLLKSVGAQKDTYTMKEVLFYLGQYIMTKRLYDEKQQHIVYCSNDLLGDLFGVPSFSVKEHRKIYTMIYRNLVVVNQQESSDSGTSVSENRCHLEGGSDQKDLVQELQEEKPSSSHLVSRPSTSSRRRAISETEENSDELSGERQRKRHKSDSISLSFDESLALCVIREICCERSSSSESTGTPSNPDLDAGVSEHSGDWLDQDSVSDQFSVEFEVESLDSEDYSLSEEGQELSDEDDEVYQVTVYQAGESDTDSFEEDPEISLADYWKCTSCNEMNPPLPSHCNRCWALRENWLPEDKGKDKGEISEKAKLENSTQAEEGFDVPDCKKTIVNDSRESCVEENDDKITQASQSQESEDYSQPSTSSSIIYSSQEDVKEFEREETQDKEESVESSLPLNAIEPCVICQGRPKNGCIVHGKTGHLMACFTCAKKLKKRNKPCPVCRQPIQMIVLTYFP
# HIF-2a conf: HIF-2a reporter inhibitor retest, confirmation, luminescence, 786-0 RCC cells. shares compounds with HIF-2a block. HIF-2a luciferase reporter luminescence, overnight. inhibition, % at 18.8 µM. 1,800 tested, 56% active. AID 651580, 2012;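 active = mean inhibition across four replicates of at least 40 percent at the single tested concentration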
# HIF-1a counter: HIF-1a luciferase reporter signal reduction – MiaPaCa-2 cells, single concentration, counter-screen for HIF-2a inhibitor project, confirmation | shares compounds with HIF-2a block | MiaPaCa-2 HIF-1a luciferase reporter, desferoxamine, overnight | inhibition, % at 18.8 µM | 1,800 tested, 72% active;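 active = mean inhibition of the reporter signal across four replicates at the single tested dose of 50% or more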
# * hit, by the source's call; · = no result given.
SMILES,HIF-2a block,Peg3 prom inh-1,CF NFkB block,TWEAK Fn14 block,KKLEB tox,TROY signal inh,Peg3 prom inh-2,HIF-2a conf,HIF-1a counter,others
CC(=O)NC(c1ccc(Cl)cc1Cl)c1ccc2cccnc2c1O (stereo not given),25.1,56.2*,-11.9,9.1,6.7,28.5,59.0*,·,·,Mdm2-MdmX confirm=86.0*
Cc1nn(-c2ccccc2)c(N2CCCC2)c1/C=N/NC(=O)c1cc2ccccc2cc1O,9.8,31.5,16.6,26.6,-10.8,9.7,·,·,·,
CC(=O)c1cccc(-c2csc3ncnc(Sc4nnnn4C)c23)c1,49.4*,87.5*,71.1*,75.4*,-4.6,19.5,85.2*,44.3*,98.7*,CF NFkB conf=28.4
O=[N+]([O-])c1ccc(S(=O)(=O)c2ccccc2)nc1,75.4*,96.7*,108.2*,53.9*,-88.1*,57.5*,96.6*,65.4*,79.2*,Mdm2-MdmX confirm=102.7*
CC(=O)c1ccc(-c2cnc3c(NC=O)cc(-c4ccccc4Oc4ccccc4)cn23)cc1,24.3,55.2*,58.0*,58.6*,-26.6,13.9,62.6*,·,·,CF NFkB conf=45.2*
Cc1ccc(N=Nc2ccc(O)c3ncccc23)cc1,6.5,28.4,16.5,-81.1,-8.6,-32.8,·,·,·,
O=C(c1cccc(-c2ccccc2)c1)N1CC[C@@H](N2CCC(O)CC2)[C@H](O)C1,7.6,9.1,5.6,-8.4,-13.1,-0.5,·,·,·,
Cc1ccc(OCCOc2ccc(S(=O)(=O)N3CCCC3)cc2C(N)=O)cc1,10.1,10.2,9.0,4.5,-3.1,3.9,·,·,·,
CN(C)c1c([N+](=O)[O-])cc(N2C(=O)C=CC2=O)cc1[N+](=O)[O-],93.7*,104.0*,-13.3,6.1,9.6,19.0,95.7*,56.7*,3.4,
O=C(CCc1nc(-c2ccccc2)no1)NCc1ccccc1CN1CCOCC1,6.2,-2.0,16.0,-9.9,0.3,4.9,·,·,·,
S=C(NN=C(c1ccccc1)c1ccccn1)N(Cc1ccccn1)Cc1ccccn1,48.6*,106.5*,38.9,34.0,-21.8,-3.7,100.7*,67.7*,100.0*,
COc1cccc(OC)c1C(=O)Nc1cc(C)nn1-c1nc2ccccc2[nH]1,-33.7,54.2*,78.2*,38.1,-17.0,29.8,70.8*,·,·,CF NFkB conf=53.2*
NC(=O)c1nsc(C(=O)N(c2ccccc2F)C(C(=O)NCc2ccc(F)cc2)c2ccc(O)cc2)c1N (stereo not given),19.1,58.4*,93.7*,36.4,-34.1,15.9,60.2*,·,·,CF NFkB conf=107.5*
CC1CN=C(NS(=O)(=O)c2ccccc2)N1 (stereo not given),9.1,3.0,-26.0,-16.4,3.8,1.5,·,·,·,
Nn1c(SCc2ccc([N+](=O)[O-])cc2)nc2ccccc2c1=O,-10.9,-10.8,-9.5,-1.7,-0.6,-5.1,·,·,·,
Cc1ccc2nc(-c3ccc4c(c3)OCCO4)cn2c1,80.1*,90.8*,-25.8,101.2*,-85.2*,78.0*,93.4*,·,·,Mdm2-MdmX confirm=93.5*
Cc1ccc(S(=O)(=O)/N=C(\CCl)N2CCOCC2)cc1,24.1,57.6*,57.5*,4.8,-13.9,11.9,39.0,·,·,CF NFkB conf=70.2*
CC1CCCCN1C(=O)c1cccc(NC2=C(Cl)C(=O)N(Cc3ccccc3)C2=O)c1 (stereo not given),18.3,51.7*,57.3*,18.6,-44.0,27.3,53.7*,·,·,CF NFkB conf=-103.9
C=C1CC(COc2ccc3c(C)c(Cl)c(=O)oc3c2)(c2ccccc2)OC1=O (stereo not given),85.2*,98.1*,90.7*,83.5*,-71.1*,76.4*,97.5*,70.9*,104.5*,
Cc1csc(NC(=O)c2cn3ccccc3n2)n1,53.1*,69.2*,-28.0,90.7*,2.6,61.5*,65.2*,77.4*,50.8*,
CCC(C)NS(=O)(=O)c1ccc(NC(=O)C(Sc2ccccc2)c2ccccc2)cc1 (stereo not given),16.0,45.8,-2.2,41.0,17.7,41.2,·,·,·,
CCCCCCCCN1C(=O)[C@H](CC(=O)NCCc2ccccc2OC)C[C@@]2(C(=O)OC)CC(C)(C)CC=C12,9.8,·,·,·,·,·,·,·,·,
Cc1cc(C)c2sc(NNC(=O)c3ccc(S(=O)(=O)N4CCc5ccccc5C4)cc3)nc2c1,3.8,59.4*,12.4,15.9,-12.2,14.8,75.7*,·,·,Mdm2-MdmX confirm=86.7*
COc1ccc(-c2nc(-c3ccccn3)no2)cc1,88.2*,89.0*,-35.8,102.0*,-80.1*,83.2*,85.6*,94.9*,98.5*,Mdm2-MdmX confirm=96.2*
COc1ccc(Cl)cc1Cn1c(C)c(C(=O)NCc2ccc(F)cc2)sc1=O,0.4,9.7,13.3,-5.9,-7.5,12.1,·,·,·,
CN(C(=O)OC(C)(C)C)c1ccc(-c2nc3ccccc3s2)cc1,87.9*,90.4*,28.5,103.5*,-80.9*,89.0*,92.5*,95.3*,99.4*,
COc1ccccc1CN1CCC(n2nccc2NC(=O)CCc2ccccc2)CC1,9.1,-3.3,2.3,-23.1,-9.0,11.4,·,·,·,
CCCC(=O)NC(c1ccc(Cl)cc1)c1ccc2cccnc2c1O (stereo not given),25.1,57.4*,-26.9,1.0,-0.1,17.4,64.7*,·,·,Mdm2-MdmX confirm=92.2*
COc1ccc(Nc2nccc(-c3cccc(N)c3)n2)cc1,-195.2,72.6*,70.7*,75.9*,20.0,28.3,-117.0,·,·,CF NFkB conf=93.9*
C[C@H](NS(=O)(=O)c1ccc(Cl)cc1)C(=O)OCC(=O)NCCc1ccc(S(N)(=O)=O)cc1,5.2,16.8,16.1,4.9,-2.7,2.4,·,·,·,
